Sampled rows, rich in hits. Any-hit rate of the full collection: about 21%.
Pf growth 96h: P. falciparum growth inhibition at 96 hours. P. falciparum luciferase reporter growth, 96 h. Potency, µM (titrated, usually from 28.7 µM), hits mostly inhibitors. actives 6.9% (n = 320,000). AID 504834
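P. falciparum expressing integrated firefly luciferase, in erythrocytes at 2% hematocrit, 0.05% parasitemia, incubated with compounds 96 h at 37 C, 5% CO2. Growth inhibition read as loss of luminescence; two-generation exposure targets delayed-death apicoplast inhibitors.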
Pf growth 48h: inhibits P. falciparum growth in the first generation, 48 h; P. falciparum luciferase growth in erythrocytes, 48 h; Potency, µM (titrated, usually from 28.7 µM), usual class: inhibitors; actives 5.9% (n = 310,000); AID 504832
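Here the parasites carry a stable luciferase gene and grow inside erythrocytes in Albumax-based RPMI medium with compound for one erythrocytic cycle. Activity is scored as loss of luminescent signal.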
NS1 function inh: blocks influenza NS1 protein function; Potency, µM (titrated, usually from 46.1 µM); actives 0.4% (n = 270,000); calls by dose curve; note: actives are rising curves; nearly all actives have a fitted effect of over 50% in size
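In this qHTS, NS1 from influenza A is expressed in budding yeast, where it slows growth. Cells are switched from glucose to 2% galactose medium (pH 6.0, -URA), treated with compound, and growth recovery is read at OD600.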
Shiga inhibitor: blocks Shiga toxin action in Vero cells. actives 9.2% (n = 290,000). AID 2315. inhibition, % at 38.7 µM. Vero cells, Shiga toxin protein synthesis inhibition reporter; in the data active = inhibition mostly above about 28%, no sharp cut-off; inactive = mostly below about 43%
CHX counter: counter-screen hit for Shiga toxin inhibitors, cycloheximide; actives 12% (n = 300,000); max response, %; cell reporter, cycloheximide protein synthesis inhibition counterscreen; in the data active = max response mostly above about 13%, no sharp cut-off; inactive = mostly below about 14%; note: read at 38.3 µM for the half of the compounds with a filed dose
Numbers stand for hits; i = inactive; ? = inconclusive; nt = no result shown; [ ] = remark or other dose. Unless noted, calls come from the whole dose curve; as a rule, active = well fitted inhibition curve with a large enough effect; inconclusive = small, poorly fitted or top-dose-only effect, or another doubt; inactive = no such curve, though single readings can be large or run the other way.

SMILES	Pf growth 96h	Pf growth 48h	NS1 function inh	Shiga inhibitor	CHX counter
C=CCn1c(SC(C)C#N)nc2sc(CC)cc2c1=O (stereo not given)	?	?	nt	i	i
O=C(CCCN1C(=O)/C(=C/c2ccccc2)SC1=S)N1CCOCC1	i	?	i	i	i
CSc1ncnc2c1ncn2[C@@H]1O[C@@H](CO)[C@H](O)O[C@@H]1O	nt	nt	i	nt	nt
Cc1cccc(NC(=O)CSc2nnc(CNC(=O)c3ccco3)o2)c1	10.4µM	i	i	i	i
CC(C)(C)C(=O)Nc1ccnn1C1CCN(C(=O)c2cccc(Cl)c2)CC1	?	i	i	i	i
CC(=O)c1ccc(OCC(=O)NCC2(N3CCCCC3)CCCCC2)cc1	?	?	i	i	i
CC(NC(=O)c1ccc(-c2ccccc2)cc1)C(c1ccccc1)N1CCOCC1 (stereo not given)	10.4µM	7.38µM	nt	nt	nt
O=C(CSc1nnc(-c2ccccc2Cl)o1)N1CCCC1	i	i	i	73	51
N#C/C(=C\c1cccnc1)c1ccc(Br)cc1	?	?	i	i	47
COc1ccc(-n2nc(C(=O)NCC(=O)NC3CCCC(C)C3C)c3ccccc3c2=O)c(OC)c1 (stereo not given)	5.9µM	?	i	i	i
COc1cccc(NC(=O)[C@@H](NC(=O)N2CCn3c2nc2ccccc23)C(C)C)c1	?	?	i	i	i
Cc1ccccc1S(=O)(=O)Nc1nc2ccccc2nc1Cl	i	i	nt	i	i
O=C(Nc1ccccc1)N(O)c1ccc(Cl)cc1	i	i	i	98	49
CCc1cc2cccc(C)c2nc1SCC(=O)N1CCN(C(=O)c2ccco2)CC1	i	i	i	i	i
CCCc1cc(C(=O)Nc2ccc(C#N)cc2)no1	i	i	i	i	15
COc1cccc2c1[C@H](CO)N1[C@H](C#N)[C@@H]3C[C@H](C(=O)O)[C@@H]([C@@H]1C2)N3C	nt	nt	i	nt	nt
COc1ccc(NC(=O)Cn2c(=O)cnc3ccccc32)cc1S(=O)(=O)N1CCCCC1	i	?	nt	nt	nt
O=C1CCC(/C=C/c2ccccc2)=NN1Cc1ccccc1	i	i	nt	i	i
Cc1ccc(NC(=O)CSc2nnc(Cn3cnc4ccccc43)o2)cc1	nt	i	i	i	i
O=C(Nc1ccc(F)cc1)N(CCCN1CCOCC1)Cc1cc2cc3c(cc2[nH]c1=O)OCCO3	i	10.4µM	i	i	37.2
COc1cccc(/C=C2\CCCCC2=O)c1	i	i	i	i	16
Cc1cc2nc(-c3ccc4c(c3)CCC4)ccn2n1	i	i	i	46	20
CCCCCOc1ccc(C(=O)Nc2ccc(S(=O)(=O)Nc3cc(C)on3)cc2)cc1	i	i	i	i	i
Nc1cc(S(=O)(=O)C(F)(F)F)ccc1C(=O)O	i	i	i	i	i
Cc1c(-c2c(C#N)c(N)nc3c2CCCCCC3)cnn1C	10.4µM	?	i	i	i
SMILES	Pf growth 96h	Pf growth 48h	NS1 function inh	Shiga inhibitor	CHX counter
O=Cc1c[nH]c2ccc(OCc3ccccc3)cc12	i	?	nt	nt	nt
CCCCCC(=O)Nc1cc(S(=O)(=O)N2CCOCC2)ccc1N1CCCC1	i	i	i	i	i
CCn1c(=NC(=O)c2ccc(S(=O)(=O)N3CCOCC3)cc2)sc2cccc(OC)c21	?	?	i	i	i
CC(=O)c1sc(NC(=O)c2cc3c(C)nn(-c4ccccc4)c3s2)nc1C	i	i	i	i	i
Clc1cccc(Cl)c1/C=C/c1ccn[nH]1	i	i	i	67	35
CCOC(=O)c1c(N2C(=O)C3C4C=CC(C4)C3C2=O)sc2c1CCC(C)C2 (stereo not given)	13.1µM	i	i	i	i
COc1ccc(N2CS(=O)(=O)/C(=C/N(C)C)C2=O)cc1	i	i	i	75.4	38.9
CC(/C=N/Nc1nnc2c(n1)[nH]c1ccccc12)=C\c1ccco1	?	nt	i	i	32
CCOC(=O)N1CCN(C(=O)C2CC(=O)N(c3ccc(C)cc3)C2)CC1 (stereo not given)	?	i	nt	nt	nt
COc1ccc(-c2ccc(-c3nnn(CC(=O)N4CCOCC4)n3)cc2)cc1	i	i	i	i	23
COc1ccc(C(C)=O)cc1COC(=O)Cc1cc(OC)c(OC)c(OC)c1	i	i	i	i	i
Cc1cccc(/C=C/c2ccccc2)n1	nt	nt	i	nt	nt
Cc1cc2ncn(/N=C/c3cccnc3)c2cc1C	?	15µM	i	i	i
O=C(NC1CCCc2ccccc21)c1c(F)cccc1Cl (stereo not given)	i	i	i	i	i
